Measurements: the supplement of paper PMC12494721
Structures can show the parent of a compound that is named as a salt.

Columns and labels:
Settings in all cases: incubation time: 27 h, anaerobic, 37 °C;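 for the amine columns active = adjusted P below 0.05 in both replicates with a change the same way and a mean fold change under 0.8 or over 1.25; inactive = the rest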
[1] = tested on: Clostridium sporogenes DSM 1664; test: growth (OD595) fold change vs plate DMSO controls (fold change (ratio)); higher = more growth
In short: (§1)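 The reported measure is growth: the fold change against the median of DMSO controls on the plate. Absorbance at 595 nm from anaerobic 96-well mGAM cultures grown for 27 h at 37 °C was blank-subtracted, corrected for background with 20 µM compound solutions in water, and converted to OD with a calibration factor of 5. Fold changes above 1.5 appear as NA, and values are the mean of 2 biological replicates.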

Escherichia coli IAI1 [2] = test: as above
In short: as §1

[3] = tested on: Klebsiella aerogenes DSM 30053; test: as above
In short: as §1

[4] = tested on: Ruminococcus gnavus DSM 108212; test: as above
In short: as §1

[5] = tested on: Klebsiella aerogenes DSM 30053; test: fold change of Histamine concentration vs plate DMSO controls (fold change (ratio)); higher = more amine produced, active = hit call of the paper (significant change in both replicates, either direction)
In short: (§2)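 Amines were quantified by LC–triple-quadrupole MS in dynamic MRM mode against external calibration curves, with drift correction within each batch. The samples were whole anaerobic mGAM cultures of four gut bacterial strains, grown for 27 h at 37 °C in 80 µL wells and extracted with cold acetonitrile/methanol with 0.1% formic acid, then centrifuged. Values are reported as fold change over DMSO controls on the same plate. The mean of 2 biological replicates is given.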

[6] = tested on: Clostridium sporogenes DSM 1664; test: fold change of Tryptamine concentration vs plate DMSO controls (fold change (ratio)); higher = more amine produced, active = hit call of the paper (significant change in both replicates, either direction)
In short: as §2

[7] = tested on: Ruminococcus gnavus DSM 108212; test: as above
In short: as §2

Escherichia coli IAI1 [8] = test: fold change of Putrescine concentration vs plate DMSO controls (fold change (ratio)); higher = more amine produced, active = hit call of the paper (significant change in both replicates, either direction)
In short: as §2

[9] = tested on: Klebsiella aerogenes DSM 30053; test: as above
In short: as §2

Escherichia coli IAI1 [10] = test: fold change of Cadaverine concentration vs plate DMSO controls (fold change (ratio)); higher = more amine produced, active = hit call of the paper (significant change in both replicates, either direction)
In short: as §2

[11] = tested on: Klebsiella aerogenes DSM 30053; test: as above
In short: as §2

[12] = tested on: Ruminococcus gnavus DSM 108212; test: fold change of 2-Phenylethylamine concentration vs plate DMSO controls (fold change (ratio)); higher = more amine produced, active = hit call of the paper (significant change in both replicates, either direction)
In short: as §2

SMILES	growth [1]	growth (Escherichia coli IAI1 [2])	growth [3]	growth [4]	fold change of Histamine concentration [5]	fold change of Tryptamine concentration [6]	fold change of Tryptamine concentration [7]	fold change of Putrescine concentration (Escherichia coli IAI1 [8])	fold change of Putrescine concentration [9]	fold change of Cadaverine concentration (Escherichia coli IAI1 [10])	fold change of Cadaverine concentration [11]	fold change of 2-Phenylethylamine concentration [12]
CC(=O)O[C@]1(C(C)=O)CC[C@H]2[C@@H]3C=C(C)C4=CC(=O)CC[C@@H]4[C@H]3CC[C@@]21C [Nomegestrol acetate] (20 µM)	1.01	1.05	1.05	1.25	0.943 (inactive)	1.01 (inactive)	1.03 (inactive)	1.03 (inactive)	1 (inactive)	0.946 (inactive)	1.03 (inactive)	1.02 (inactive)
Cc1c(O)c(=O)n(-c2ccccc2)n1C [Antipyrine, 4-hydroxy] (20 µM)	1.04	1.02	1.02	0.689	0.913 (inactive)	0.985 (inactive)	0.987 (inactive)	1.01 (inactive)	0.956 (inactive)	0.973 (inactive)	1.01 (inactive)	0.932 (inactive)
CCCC1O[C@@H]2C[C@H]3[C@@H]4CCC5=CC(=O)C=C[C@]5(C)[C@H]4[C@@H](O)C[C@]3(C)[C@]2(C(=O)CO)O1 (some centres not stated) [Budesonide] (20 µM)	1.13	0.993	0.997	1.08	1.06 (inactive)	0.934 (inactive)	0.998 (inactive)	1.02 (inactive)	1.01 (inactive)	1.02 (inactive)	0.994 (inactive)	0.984 (inactive)
OCCN1CCN(CC/C=C2/c3ccccc3Sc3ccc(Cl)cc32)CC1 [Zuclopenthixol dihydrochloride] (20 µM)	0.904	1.25	1.01	0.937	1.03 (inactive)	0.993 (inactive)	0.919 (inactive)	1.31 (inactive)	0.994 (inactive)	1.09 (inactive)	0.992 (inactive)	0.947 (inactive)
N=C(N)N/N=C/c1c(Cl)cccc1Cl [Guanabenz acetate] (20 µM)	0.918	0.923	0.914	1.48	1.02 (inactive)	1.03 (inactive)	1.02 (inactive)	0.979 (inactive)	0.99 (inactive)	1.01 (inactive)	0.973 (inactive)	1.02 (inactive)
CCCCOCCOCCOCc1cc2c(cc1CCC)OCO2 (20 µM)	1.07	1.02	1.03	1.09	0.98 (inactive)	1.03 (inactive)	1.04 (inactive)	1 (inactive)	1 (inactive)	1.02 (inactive)	1 (inactive)	1.06 (inactive)
